Bioassay records from PubChem BioAssay.
The list is not random: actives were taken first. Their share in the collection is about 3.1%.
E coli Lon inh: E. coli protease La inhibition; 360,000 compounds, 0.42% hits; inhibition, % at 7.94 µM; purified E. coli Lon protease, fluorescence polarization; P0A9M0; in the data active = inhibition above about 13%, passing the limit was not always enough
PAFAH2 FP inh: inhibitors of human PAFAH2; Q99487; inhibition, % at 3.39 µM; recombinant PAFAH2, FP-rhodamine activity probe, fluorescence polarization; 340,000 compounds, 0.99% hits;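 active = inhibition above the mean over all tested compounds plus 3 SD, cut at about 30% in these data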;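 note: inhibitors block probe labeling of enzyme so polarization drops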
pPAFAH inh: pPAFAH (human) enzyme inhibition | Q13093 | recombinant pPAFAH, FP-rhodamine probe fluorescence polarization | inhibition, % at 3.39 µM | 330,000 compounds, 1.5% hits | AID 463082;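 active = inhibition above the mean inhibition across the screen plus 3 SD, cut at about 25% in these data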;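 note: inhibitors block binding of the rhodamine activity-based probe so polarization drops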
Rin1 Abl inh: blocks binding of human Rin1 to Abl. P00519+Q13671. TR-FRET Rin1/Abl binding, biochemical. inhibition, % at 7.35 µM. 360,000 compounds, 0.4% hits. AID 588664; in the data active = inhibition above about 5%, passing the limit was not always enough
PAFAH1B3 FP inh: inhibitors of human PAFAH1B3; Q15102; recombinant PAFAH1B3, FP-rhodamine probe, fluorescence polarization; inhibition, % at 3.39 µM; 340,000 compounds, 0.28% hits; AID 492972;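 active = inhibition above the screen-wide average of all tested compounds plus 3 SD, cut at about 25% in these data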
Target sequence (Q15102 whole entry, looked up): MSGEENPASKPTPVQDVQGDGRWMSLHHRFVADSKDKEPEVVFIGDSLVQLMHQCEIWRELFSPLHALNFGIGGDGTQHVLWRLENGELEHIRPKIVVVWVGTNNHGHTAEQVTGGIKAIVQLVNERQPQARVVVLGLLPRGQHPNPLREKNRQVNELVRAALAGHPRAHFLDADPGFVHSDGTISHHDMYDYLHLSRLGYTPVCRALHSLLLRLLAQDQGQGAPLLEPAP
PAFAH1B2 inh: inhibitors of human PAFAH1B2. 340,000 compounds, 1.2% hits. AID 492953. recombinant PAFAH1B2, FP-rhodamine activity probe, fluorescence polarization. P68402. inhibition, % at 3.39 µM;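 active = inhibition above the mean of all tested compounds plus 3 SD, cut at about 24% in these data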
Target sequence (P68402 whole entry, looked up): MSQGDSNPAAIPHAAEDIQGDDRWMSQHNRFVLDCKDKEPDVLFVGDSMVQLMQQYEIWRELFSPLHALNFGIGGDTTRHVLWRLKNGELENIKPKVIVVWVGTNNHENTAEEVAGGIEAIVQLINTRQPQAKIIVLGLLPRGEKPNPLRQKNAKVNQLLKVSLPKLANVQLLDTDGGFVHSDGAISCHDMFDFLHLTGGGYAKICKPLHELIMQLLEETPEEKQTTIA
Numbers stand for hits; i = inactive; nt = no result shown.

SMILES | E coli Lon inh | PAFAH2 FP inh | pPAFAH inh | Rin1 Abl inh | PAFAH1B3 FP inh | PAFAH1B2 inh
N#Cc1cccc2c1-c1ccccc1/C2=N/NC(N)=S | i | i | i | i | i | i
Cc1nc2[nH]c(=S)[nH]c(=O)c2nc1C | i | i | nt | i | i | i
O=C(O)c1cc(S(=O)(=O)N(Cc2ccccc2)c2ccc(Cl)cc2)ccc1Cl | i | i | i | i | i | 29
CCC(Oc1ccccc1)C(=O)OCC(=O)Nc1sccc1C(N)=O (stereo unspecified) | i | i | i | i | i | i
Cc1ccc(SCCC(=O)NCCSCc2ccccc2C)cc1 | i | i | i | i | i | 42
CCCNC(=O)c1ccc(-c2nn(C)c(=O)c3ccccc23)cc1 | i | i | 32 | i | i | i
CC(=O)Nc1ccc(S(=O)(=O)Nc2ccc(Cc3ccncc3)cc2)cc1 | i | i | 29 | i | i | i
CCc1ccc(C2CC(c3ccc(Cl)cc3)n3nc(N)nc3N2)cc1 (stereo unspecified) | i | i | i | i | i | 36
COc1ccc(CNC(=O)COC(=O)c2ccc3c(c2)OCCO3)cc1 | i | i | i | i | i | i
CCOC(=O)Cn1c(=O)oc2cc(S(=O)(=O)Nc3c(C)cc(C)cc3C)ccc21 | i | i | 25 | i | i | i
CSC(=O)NC12CC3CC(CC(C)(C3)C1)C2 | i | i | i | i | i | 28
O=C(N/N=C\c1ccc(Sc2ccccn2)o1)c1cccc(F)c1 | i | i | i | i | i | i
CCOC(=O)C1=C(COC(=O)[C@@H](NC(=O)c2cccc(C)c2)C(C)C)NC(=O)NC1C (stereo partly specified) | i | i | i | i | i | i
Nc1nnc(CSCc2ccc(Cl)cc2)s1 | i | i | i | i | i | 28
COC(CNC(=O)CNC(=S)N(CCCN1CCOCC1)Cc1cccs1)OC | i | i | i | i | i | i
O=C1c2ccccc2-c2n[nH]c(=O)c3ccc(N4CCCCC4)c1c23 | i | i | 33 | i | i | i
O=C(CCCc1nc2ccccc2s1)NNC(=O)CCN1CCN(Cc2ccccc2)CC1 | i | i | i | i | i | i
Oc1c(Cl)cc(Cl)cc1Sc1cc(Cl)cc(Cl)c1O | nt | nt | 77 | nt | nt | nt
Oc1ccc(Nc2nc3ccccc3nc2Nc2ccc(O)cc2)cc1 | i | i | i | i | 40 | 27
O=C(/C=C/c1ccc(S(=O)(=O)NCc2ccco2)cc1)NCc1ccccc1Cl | i | i | 32 | i | i | i
CC(=O)NC(c1cc(Cl)c2cccnc2c1O)C(C)C (stereo unspecified) | i | i | i | i | i | i
O=C(c1ccc(=O)[nH]n1)N1CCN(S(=O)(=O)c2ccc3ccccc3c2)CC1 | i | i | i | i | i | i
CS(=O)(=O)N1CCSC1c1ccc(Br)cc1 (stereo unspecified) | i | i | i | i | i | 26
COc1ccc(Cl)cc1N(CC(=O)NCc1ccccn1)S(=O)(=O)c1ccc(C)cc1 | i | nt | nt | i | nt | nt
Cc1cc(=O)n2[nH]c(SCc3c(F)cccc3Cl)nc2n1 | i | i | i | i | i | i
SMILES | E coli Lon inh | PAFAH2 FP inh | pPAFAH inh | Rin1 Abl inh | PAFAH1B3 FP inh | PAFAH1B2 inh
CCCCN(CCCNC(=O)C1CCN(S(=O)(=O)CC)CC1)c1ccccc1 | i | i | 28 | i | i | i
O=C(NCC(=O)N(c1ccccc1F)C(C(=O)NC1CCCC1)c1cccnc1)c1ccco1 (stereo unspecified) | i | i | i | i | i | i
O=C(Cc1ccc(Cl)cc1Cl)Nc1cccc(S(=O)(=O)Nc2ccccc2F)c1 | i | i | 27 | i | i | i
COC(=O)c1ccc2c(c1C(=O)OC)CN(S(=O)(=O)C(C)(C)C)[C@H]2CCO | i | i | nt | i | i | i
CSc1ncnc2c1ncn2CCCN1CCN(c2ccccn2)CC1 | i | nt | nt | i | nt | nt
COc1cc(-c2ccc3oc(-c4cccc(C)c4)c(C#CC4(O)CCCCC4)c3c2)cc(OC)c1OC | i | i | 27 | i | i | i
O=C(O)c1cccc(S(=O)(=O)N(Cc2ccccc2)c2cccc(C(F)(F)F)c2)c1 | i | i | 28 | i | i | i
Cc1ccc(S(=O)(=O)NN=C2CCc3ccccc32)cc1 | i | nt | nt | i | nt | nt
COC(=O)C(=C/C=C/N1CCOCC1)C(=O)OC | nt | nt | 25 | nt | nt | nt
O=C(O)c1cccc(-n2cccc2/C=C/[N+](=O)[O-])c1 | i | i | 29 | i | i | i
CCOC(=O)c1c(N)sc(-c2ccccc2)c1C | i | i | 34 | i | i | i
CC(C)=CCc1c2c(c3occ(-c4ccc(O)cc4)c(=O)c3c1O)C=CC(C)(C)O2 | i | i | i | i | i | i
O=C(Cc1cccs1)N1CCN(S(=O)(=O)c2ccc(F)c(F)c2)CC1 | i | i | i | i | i | i
COC/C=C/C1=CC2=CC(=O)C(C)(OC(=O)c3ccco3)C(=O)C2=CO1 (stereo unspecified) | nt | nt | 52.9 | nt | nt | nt
O=C(N/N=C\c1ccccn1)c1cccc(C(=O)N/N=C\c2ccccn2)n1 | i | i | i | i | 53 | 42
O=C(NCc1ccc2c(c1)OCO2)c1nnc(Cc2ccc(Cl)cc2)o1 | i | i | 29 | i | i | i
O=C(O)CN1C(=O)C2C3CC(C2C1=O)C1C(c2ccc(F)cc2)c2sc(=O)[nH]c2SC31 (stereo unspecified) | i | i | i | i | i | 54
O=c1c2ccccc2nc(N/N=C/c2ccc(O)cc2)n1O | i | i | i | i | i | i
Cc1nc(Nc2ccccc2)sc1-c1ccccc1 | i | i | 27 | i | i | i
CC(OC(=O)Cn1[nH]c(=O)c2ccccc2c1=O)C(=O)NC1(C#N)CCCCC1 (stereo unspecified) | i | i | i | i | i | i
O=C1NCCOC(=O)[C@H](Cc2ccc(F)cc2)C/C=C\C[C@H]1CC(=O)N(CCO)Cc1ccccc1 | i | i | i | i | i | 30
COc1ccc(CCN2CC(C(=O)NCCc3ccc(C)cc3)CC2=O)cc1OC (stereo unspecified) | i | i | 29 | i | i | i
Clc1ccc(OCCSCc2nc3ccccc3[nH]2)cc1 | i | i | i | i | i | 31
O=c1ccc2[n+]([O-])c3ccc(O)cc3oc-2c1 | i | 155 | nt | i | 149 | 136
O=[N+]([O-])c1ccccc1/C=C/C=N/n1c(-c2ccc(Cl)cc2)n[nH]c1=S | i | i | 27 | i | i | i
Cc1cc(NS(=O)(=O)c2ccc(NC(=S)Nc3ccc(Cl)cc3C)cc2)no1 | i | i | i | i | i | i
O=C(Cc1cccs1)N/N=C/C=C/c1ccco1 | i | i | 25 | i | i | i
O=C(C1=C(O)C(=O)N(CCN2CCOCC2)C1c1ccc([N+](=O)[O-])cc1)c1cccs1 (stereo unspecified) | i | i | i | i | i | i
CCCCn1c(N)c(C(=S)NC(=O)CC(C)(C)C)c(=O)n(C)c1=O | i | i | i | i | i | 27.1
CC(=O)OCCNc1cc(N2CCN(C)CC2)c2noc3c2c1C(=O)c1ccccc1-3 | i | i | nt | i | i | i
